Assay results taken from PubChem BioAssay (Tox21).
Inconclusive results are not listed. Where a call stands in place of a potency, no number is given. Activity calls are given as the source filed them. The call rests on the fitted dose curve; in most records, active means well fitted cell-killing curve with a large enough effect in the repeat runs; inconclusive means weak or mixed curves, or effect the other way; inactive means flat fitted curve, though single readings scatter.

Columns and labels:
[1] = cAMP Responsive Elements (CRE) small molecule antagonists, cell-based qHTS assay: qHTS cell viability counter screen (AID 2060913); further: nearly all actives have a fitted effect of over 40% in size
Procedure, shortened: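 HEK293T CRE-bla, 2,000 cells/well, 18 h preincubation; cpd in DMSO + NKH477 0.25 uM final, 3 h 37 C/5% CO2; LiveBLAzer 2 h RT, then CellTiter-Glo 30 min RT, luminescence.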

[2] = cAMP Responsive Elements (CRE) small molecule agonists, cell-based qHTS assay: qHTS cell viability counter screen (AID 2060914);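 further: viability read after 3 h of compound exposure; nearly all actives have a fitted effect of over 50% in size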
Procedure, shortened: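 Cytotoxicity counter screen multiplexed with the CRE-bla reporter assay in HEK 293T cells: 3 h compound exposure at 37 °C, followed by CellTiter-Glo luminescence measured in the same wells.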

Compound | Potency [1] | Potency [2]
Nc1ncn([C@@H]2O[C@H](CO)[C@@H](O)[C@H]2O)c(=O)n1 | inactive | inactive
c1ccc2c(c1)ccc1c3ccccc3ccc21 | inactive | inactive
O=C1CCC(=O)N1Cl | inactive | inactive
O=C(c1ccc(O)cc1)c1ccc(O)c(O)c1O | inactive | inactive
CN1[C@@H]2CC(OC(=O)[C@H](CO)c3ccccc3)C[C@H]1[C@@H]1O[C@@H]12 (stereo partly drawn) | inactive | inactive
COc1ccc(/C=C/C(=O)c2ccc(OC)cc2OC)cc1 | inactive | inactive
CCCCCCCCCOC(=O)CCCCC(=O)OCCCCCCC | inactive | inactive
CCOC(=O)Cc1cccc2ccccc12 | inactive | inactive
CN(C)CCN(Cc1ccc(Cl)cc1)c1ccccn1 | inactive | inactive
